Experimental data as given in the supplement of paper PMC10811239.

What follows are molecules tested on LEGO organoid PTCC (PTEN-/-; TP53-/-; CDKN2A-/-; CDKN2B-/-) (assay: bioluminescence (viable cell) signal fold change after vs before treatment, normalised to DMSO (ratio); higher = more tumour cell growth / less inhibition). Conditions: 10 µM; treatment time 6 days.
Method: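 Luc2-labelled iPSC-derived glioblastoma-like organoids (LEGOs, genotypes PT = PTEN-/-;TP53-/-, PTCC = plus CDKN2A/B-/-, PTN = plus NF1-/-) were treated with 10 uM drug for 6 days (applied every other day) at 37 C. Bioluminescence imaging was done before treatment and 2 days after the last dose. BLI signals were normalised to the DMSO control on the same day and then to the pre-treatment signal (N=3).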
Molecule `COc1cc(Nc2c(C#N)cnc3cc(OCCCN4CCN(C)CC4)c(OC)cc23)c(Cl)cc1Cl` [Bosutinib] has a bioluminescence of 0.731. Molecule `CN(C)CCCN1c2ccccc2CCc2ccccc21.Cl` [Imipramine hydrochloride] has a bioluminescence of 0.82. With `CC/C(=C(/CC)c1ccc(O)cc1)c1ccc(O)cc1` [Diethylstilbestrol] the bioluminescence was 0.673. For `N#Cc1ccc2[nH]cc(CCCCN3CCN(c4ccc5oc(C(N)=O)cc5c4)CC3)c2c1` [Vilazodone], the bioluminescence was 1.83. `CO[C@H]1C[C@@H]2CC[C@@H](C)[C@@](O)(O2)C(=O)C(=O)N2CCCC[C@H]2C(=O)O[C@H]([C@H](C)C[C@@H]2CC[C@@H](OC(=O)C(C)(CO)CO)[C@H](OC)C2)CC(=O)[C@H](C)/C=C(\C)[C@@H](O)[C@@H](OC)C(=O)[C@H](C)C[C@H](C)/C=C/C=C/C=C/1C` [Temsirolimus] gave a bioluminescence of 0.978. In the case of `CCN(CC)CCNC(=O)c1cc(Cl)c(N)cc1OC` [5-Chloro-2-methoxyprocainamide], the bioluminescence is reported as 0.329. For `Cl.O=c1n(CCCN2CCN(c3cccc(Cl)c3)CC2)nc2ccccn12` [Trazodone hydrochloride], the bioluminescence was 2.62. With `COc1cc2c(cc1OC)C(=O)C(CC1CCN(Cc3ccccc3)CC1)C2.Cl` (stereo not drawn) [Donepezil HCl] the bioluminescence was 0.812. `Cc1nc2n(c(=O)c1CCN1CCC(c3noc4cc(F)ccc34)CC1)CCCC2O` (stereo not drawn) [Paliperidone] gave a bioluminescence of 0.722. For `CN1CCN(CCCN2c3ccccc3Sc3ccc(C(F)(F)F)cc32)CC1.Cl.Cl` [Trifluoperazine dihydrochloride], the bioluminescence was 1.31. `O=C(O)Cc1ccccc1Nc1c(Cl)cccc1Cl` [Diclofenac] showed a bioluminescence of 1.13. `CCc1cc2c(cc1N1CCC(N3CCOCC3)CC1)C(C)(C)c1[nH]c3cc(C#N)ccc3c1C2=O` [Alectinib] was tested, and the bioluminescence was 2.57. Molecule `CC(C(=O)O)c1cccc(C(=O)c2ccccc2)c1` (stereo not drawn) [Ketoprofen] has a bioluminescence of 1.2. Work on `Nc1nc(NC2CC2)c2ncn([C@H]3C=C[C@@H](CO)C3)c2n1.Nc1nc(NC2CC2)c2ncn([C@H]3C=C[C@@H](CO)C3)c2n1.O=S(=O)(O)O` [Abacavir sulfate] yielded a bioluminescence of 1.28. In the case of `COc1ccc2c(c1)c(CC(=O)O)c(C)n2C(=O)c1ccc(Cl)cc1` [Indometacin], the bioluminescence is reported as 1.24. In the case of `CO/N=C(\C(=O)N[C@@H]1C(=O)N2C(C(=O)[O-])=C(C[N+]3(C)CCCC3)CS[C@H]12)c1csc(N)n1.Cl.Cl.O` [Cefepime Dihydrochloride Monohydrate], the bioluminescence is reported as 0.833. For `CCC(C)(C)C(=O)O[C@H]1C[C@@H](C)C=C2C=C[C@H](C)[C@H](CC[C@@H]3C[C@@H](O)CC(=O)O3)[C@H]21` [Simvastatin], the bioluminescence was 1.71. `Cl.OC(CCN1CCCCC1)(c1ccccc1)C1CCCCC1` (racemic) [DL-trihexyphenidyl hydrochloride] showed a bioluminescence of 0.966. `Cl.NC12CC3CC(CC(C3)C1)C2` [Amantadine hydrochloride] was tested, and the bioluminescence was 1.07. `C[C@H]1[C@H](NC(=O)/C(=N\OC(C)(C)C(=O)O)c2csc(N)n2)C(=O)N1S(=O)(=O)O` [Aztreonam] was tested, and the bioluminescence was 0.795. `CN(C)CC(c1ccc(O)cc1)C1(O)CCCCC1.O=C(O)CCC(=O)O` (stereo not drawn) [Desvenlafaxine succinate hydrate] showed a bioluminescence of 0.582. `CNCC[C@@H](Oc1ccccc1C)c1ccccc1.Cl` [Atomoxetine hydrochloride] was tested, and the bioluminescence was 1.04. `Nc1nc(Cl)nc2c1ncn2[C@H]1C[C@H](O)[C@@H](CO)O1` [Cladribine] gave a bioluminescence of 1.17. Work on `O.O.O.O.O.O.O.O=C1CN(/N=C/c2ccc(-c3ccc([N+](=O)[O-])cc3)o2)C(=O)[N-]1.O=C1CN(/N=C/c2ccc(-c3ccc([N+](=O)[O-])cc3)o2)C(=O)[N-]1.[Na+].[Na+]` [Dantrolene sodium hemiheptahydrate] yielded a bioluminescence of 2.4. In the case of `N=C(N)NCCCC[C@@H]1NC(=O)CCSSC[C@@H](C(N)=O)NC(=O)[C@@H]2CCCN2C(=O)[C@H](Cc2c[nH]c3ccccc23)NC(=O)[C@H](CC(=O)O)NC(=O)CNC1=O` [Eptifibatide], the bioluminescence is reported as 0.768. With `N[C@@H](Cc1ccc(O)c(O)c1)C(=O)O` [Levodopa] the bioluminescence was 1.76. `NC(=O)c1cn(Cc2c(F)cccc2F)nn1` [Rufinamide] was tested, and the bioluminescence was 2.69. Work on `C[C@H](Cn1cnc2c(N)ncnc21)OCP(=O)(O)O` [Tenofovir] yielded a bioluminescence of 3.69.
